Most compounds without a hit are left out; they make up all but 11% or so of the library.
HTT ATP protect – cytoprotection in Huntington HTT-Q103 PC12 cell model; Potency, µM (doses to about 56.4 µM), inactives show cytoprotection (ATP increase), hits mostly activators; PC12 HTT-Q103 induced, cytoprotection, ATP luminescence, 40 h; 230,000 tested, 0.14% active; further: potency means the concentration at half of the fitted maximal effect; % of control where 0% means no effect; nearly all actives have a fitted effect of over 45% in size
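PC12 cells with ecdysone-inducible HTT exon 1 Q103-GFP, induced with 100 nM tebufenozide and co-treated with library compounds in a dose series (1536-well, 1500 cells/well). Cytoprotection read as ATP content by ATPlite luminescence.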
HPGD block – blocks human HPGD enzyme activity | purified HPGD, NADH fluorescence kinetic, PGE2 substrate | Potency, µM, inactives show at the top dose activity change, negative = inhibition, actives largely listed as inhibitors | 150,000 tested, 4.3% active; active means well fitted inhibition curve with a large enough effect, not every such curve was filed as active; inconclusive means small, poorly fitted or top-dose-only effect, or another doubt; inactive means no such curve, though single readings can be large or run the other way; further: potency means the concentration at half of the fitted maximal effect; on the % scale 0 is the no-effect control and ±100 the full control effect
Target sequence (P15428 whole entry, looked up): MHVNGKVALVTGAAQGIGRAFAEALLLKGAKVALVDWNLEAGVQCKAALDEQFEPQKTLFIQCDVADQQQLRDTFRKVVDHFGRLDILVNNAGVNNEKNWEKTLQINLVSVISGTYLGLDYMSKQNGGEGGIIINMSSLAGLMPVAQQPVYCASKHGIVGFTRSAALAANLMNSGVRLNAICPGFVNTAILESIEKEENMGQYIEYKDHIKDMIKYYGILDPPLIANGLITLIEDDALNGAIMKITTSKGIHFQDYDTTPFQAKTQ
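NADH formation kinetics: reaction with 30 uM PGE2 and 1 mM NAD+ (final), 20 nM enzyme, Tris-HCl pH 8 with Tween 20, after 15 min compound preincubation at room temperature. Fluorescence change, last versus first of five reads.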
ALDH1A1 block – inhibitors of human aldehyde dehydrogenase 1A1 | Potency, µM (series often up to 75.3 µM), for the others: top-dose activity, negative = inhibition, hits mostly inhibitors | 220,000 tested, 7.3% active | Purified ALDH1A1, NADH fluorescence, propionaldehyde substrate; active means well fitted inhibition curve with a large enough effect, not every such curve was filed as active; inconclusive means small, poorly fitted or top-dose-only effect, or another doubt; inactive means no such curve, though single readings can be large or run the other way;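 further: potency means the concentration at half of the fitted maximal effect; plate controls were no enzyme wells and a reference inhibitor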
HttQ103 aggreg – inhibitors of mutant huntingtin aggregate formation in PC12 cells. 220,000 tested, 1.1% active. Potency, µM (highest dose often 46.1 µM), without a hit: at the top dose activity change, negative = inhibition, usual class: inhibitors. PC12 HttQ103-GFP aggregates, Acumen cytometry, 40 h; further: potency means the concentration at half of the fitted maximal effect; on the % scale 0 is the no-effect control and ±100 the full control effect; nearly all actives have a fitted effect of over 60% in size
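Multiplexed with ATP-based cell death, this channel scores GFP aggregates in PC12 cells expressing inducible HTTex1-Q103-GFP. Induction used 100 nM tebufenozide; compounds were tested in concentration series.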
RGS12 GoLoco inh – RGS12 GoLoco-Gai1 interaction inhibition | Potency, µM (highest dose often 61.6 µM), for the others: at the top dose activity, negative = inhibition, hits mostly inhibitors | Gai1:RGS12 GoLoco peptide FP, rhodamine, 10 min | 230,000 tested, 0.44% active | AID 880; active means well fitted inhibition curve with a large enough effect, not every such curve was filed as active; inactive means no such curve, though single readings can be large or run the other way; further: potency means the concentration at half of the fitted maximal effect; on the % scale 0 is the no-effect control and ±100 the full control effect; nearly all actives have a fitted effect of over 30% in size
Target sequence (P63096 whole entry, looked up): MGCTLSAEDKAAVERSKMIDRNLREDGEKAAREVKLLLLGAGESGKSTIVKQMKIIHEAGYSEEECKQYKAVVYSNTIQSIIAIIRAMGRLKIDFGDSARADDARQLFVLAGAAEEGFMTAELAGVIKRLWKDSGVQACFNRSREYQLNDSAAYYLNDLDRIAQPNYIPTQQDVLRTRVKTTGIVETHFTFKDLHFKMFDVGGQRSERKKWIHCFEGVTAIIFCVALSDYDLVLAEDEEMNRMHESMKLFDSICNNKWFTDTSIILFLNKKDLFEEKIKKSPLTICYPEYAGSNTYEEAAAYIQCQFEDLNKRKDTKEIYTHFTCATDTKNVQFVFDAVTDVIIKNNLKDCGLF
PNC inhibitor – blocks assembly of the perinucleolar compartment. PC3M PTB-GFP, PNC prevalence imaging, 16 h; active compounds read low. activity change (PNC), negative = inhibition, % at 10 µM. 140,000 tested, 3.1% active;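 active means readout at or below -70, meaning at least 70% loss of cells showing the perinucleolar compartment, a nuclear body marking cancer cells; inconclusive means readout between -30 and a set limit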;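 further: plate controls were DMSO wells for no effect and camptothecin positive control wells for full effect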
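Read-out is percentage of cells bearing a perinucleolar compartment, from automated 20x imaging of fixed, Hoechst-stained PC3M PTB-GFP cells. Cells were seeded 4 h, then exposed 16 h to compound (23 nl of library stock) in duplicate plates.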
Active calls of the source: *; u = inconclusive; x = no result given; [ ] = another dose, or the depositor's remark. Unless noted, the call rests on the fitted dose curve; in most records, active means well fitted curve in the direction sought with a large enough effect; inconclusive means small, poorly fitted or top-dose-only effect, or another doubt; inactive means no such curve, though single readings can be large; an effect the other way counts as inactive or inconclusive.

SMILES	HTT ATP protect	HPGD block	ALDH1A1 block	HttQ103 aggreg	RGS12 GoLoco inh	PNC inhibitor
COc1ccc(-c2noc(=O)n2CC(=O)N2CCC(Cc3ccccc3)CC2)cc1	-11%[10 µM]	x	25µM*	3%[9.22 µM]	-1%	x
O=C(Nc1ccccc1)c1ccccc1NC(=O)C1CCCCC1	-22%	-26%	-2%	9%	-11%	52
COc1cccc(C(C(=O)NC2CCCCC2)N(C(=O)c2ccco2)c2ccc(-n3cnnn3)c(C)c2)c1 (configuration not stated)	13%[10 µM]	-17%	u	-1%	7%	-100*
O=C(O)/C=C/C(=O)N(Cc1ccc2c(c1)OCO2)C1CC(=O)N(CCc2ccccc2)C1=O (configuration not stated)	-13%[10 µM]	x	11%	-6%[9.22 µM]	7%	x
C=C1C(N)CC2CC1C2(C)C (configuration not stated)	x	-5%	-2%	x	3%	x
Cc1csc(NC(=O)c2cc3c(s2)-c2ccccc2OC3)n1	-20%	u	u	3%	8%	41
COC(=O)c1ccc(NS(=O)(=O)c2cc(C)ccc2OC)cc1	4%[0.074 µM]	u	1%	-14%	-2%	4
Cc1nnc(N/N=C/c2cccc(OCc3ccc(Cl)c(Cl)c3)c2)n1N	-12%[10 µM]	-14%	3%	-15%	-7%	-26
COc1ccc(CNC(=O)CCCc2ccccc2)cc1	-43%[10 µM]	-25%	1.1µM*	-3%	-3%	36
CCc1cc2c(nc1CC)CCN(CC/C(C)=N/O[C@@H](C)CN1CCCc3nc(C)c(C)cc31)C2	-1%[10 µM]	x	u	x	x	x
O=C(Cn1c(-c2ccccc2)noc1=O)N1CCC(Cc2ccccc2)CC1	6%[10 µM]	x	1%	6%[9.22 µM]	7%	x
COc1cc2ccccc2cc1C(=O)N1CCN(C)CC1	-22%[10 µM]	u	u	-3%	-17%	-17
CC(=O)N(CN1C(=O)c2ccccc2C1=O)c1ccc2c(c1)oc1ccccc12	26%[10 µM]	-8%	4%	13%	26%	44
O=C(CSc1nc2ccccc2c(=O)n1Cc1ccco1)NCc1ccco1	-11%[10 µM]	-21%	25µM*	12%	0%	84
O=C(O)[C@H](C1NCCS1)N1C(=O)c2ccccc2C1=O (some centres not stated)	x	-9%	-1%[13.5 µM]	x	1%[14.2 µM]	x
O=c1c2ccccc2nc(/C=C/c2ccc([N+](=O)[O-])o2)n1CCCO	-126%	-16%	u	u	8%	-89*
NC(=O)COc1ccc(/C=N/NS(=O)(=O)c2ccccc2)cc1	-6%	x	-7%	8%[9.22 µM]	8%	x
C[C@@H]1Cc2ccccc2N1NC(=O)c1ccc(Cl)c(S(N)=O)c1 (some centres not stated)	-42%[17.1 µM]	-1%	7.9µM*	u	9%[21.6 µM]	x
COc1ccc(N(CCC(=O)O)S(=O)(=O)c2ccc(C)c(C)c2)cc1	-18%[10 µM]	x	x	-13%[9.22 µM]	2%	x
CCOc1ccccc1-n1cnc2cc(C(=O)NCc3ccco3)ccc21	-12%	16µM*	-16%	u	16%	-30
COc1ccc(Cn2nnnc2C(C(C)C)N2CCN(c3ccccc3OC)CC2)cc1 (configuration not stated)	-4%[10 µM]	-8%	18µM*	-16%	-6%	35
Cc1cc(C(=O)CSc2nnnn2-c2ccccc2)c(C)n1-c1ccc2c(c1)OCO2	x	-19%	0.25µM*	1%	38%	-27
CCC(C)c1ccc(NC(=S)NC(C)C2CCCO2)cc1 (configuration not stated)	29%[10 µM]	x	u	7%[9.22 µM]	-12%	x
Cc1ccc(S(=O)(=O)NCCC(=O)O)cc1	3%	-2%	14%	-10%	12%	9
O=C(O)c1cc(S(=O)(=O)Nc2cccc(F)c2)ccc1Cl	x	-10%	7%	x	x	x
SMILES	HTT ATP protect	HPGD block	ALDH1A1 block	HttQ103 aggreg	RGS12 GoLoco inh	PNC inhibitor
CC1=C(C(N)=O)C(c2ccc(Cl)cc2Cl)n2ncnc2N1 (configuration not stated)	8%[10 µM]	-3%	7%	3%	-4%	-23
CCC1CCC(C(=O)NC(CCSC)C(=O)NCCN(CC(C)C)CC(C)C)CC1 (configuration not stated)	-30%	x	-5%	19%	4%	x
CC1=C(CO)C(=O)OC([C@@H](C)C2CC[C@H]3C4C[C@H]5O[C@]56[C@@H](O)C=CC(=O)[C@]6(C)C4CC[C@]23C)C1 (some centres not stated)	3.5µM*	x	x	u	-5%	x
CCc1cccc(C)c1NC(=O)C1CCCO1 (configuration not stated)	-3%	-1%	13%	6%	0%	u
CN1C(=O)c2cccc(NCCCN3C(=O)c4ccccc4C3=O)c2C1=O	-10%[10 µM]	-10%	1%	-9%	8%	-3
COc1ccc(OCC2CC3C(CCC(C)C3c3ccc(Br)cc3)C(=O)O2)cc1 (configuration not stated)	-1%[10 µM]	x	0%[13.5 µM]	x	x	x
CO/N=C(/C)CCC(=O)OC[C@@H]1O[C@H](C#Cc2ccccc2)C=C[C@@H]1Oc1ccc(C)cc1	-43%[10 µM]	x	1%[13.5 µM]	x	x	x
COC(=O)c1ccc(NC(=S)NNC(=O)CC(C)C)cc1	13%[10 µM]	28µM*	0%	-4%	-11%	42
CC(C)(C)CC(=O)O/N=C(\N)c1ccncc1	20%	x	6%	5%	0%	x
COc1cccc([C@@H]2Oc3ccc(OC)cc3C[C@H]2O)c1	4%	-10%	7%	x	1%	x
Cc1cc(N2CCOCC2)c2c(N)c(Br)cc(C)c2n1	-26%	-12%	-1%	2µM*	11%	-10
Cc1cc(NC(=O)c2ccccc2F)ncc1NC(=O)c1cccs1	-65%	x	-5%	-1%[9.22 µM]	19%	x
O=C(CN1C(=O)C2C3C=CC(C3)C2C1=O)N1CC(=O)N(CCc2ccccc2)C(=O)C1 (configuration not stated)	20%[10 µM]	-4%	28µM*	-5%	-8%	-6
COc1cc(NC(=S)NCc2ccco2)cc(OC)c1OC	7%[10 µM]	16µM*	u	-5%	26%	u
O=C1c2ccccc2C(=O)N1CCCCN(C(=O)c1cc([N+](=O)[O-])ccc1Cl)c1ccc(Cl)cc1	6%[10 µM]	-15%	5µM*	2%	10%	u
COc1ccc(NC(=O)CCSc2nnnn2C)cc1	-16%	x	1%	-20%	14%	x
CC1=C(C(=O)Nc2ccccc2)C(c2ccncc2)C(C#N)=C(SCC(=O)Nc2ccccc2)N1 (configuration not stated)	-7%	-8%	u	12%	-4%	10
COc1ccccc1C(=O)NCc1ccc2c(c1)OCO2	-18%	14µM*	-1%	-3%	1%	u
NC(=O)C1CCN(c2ccc(C(F)(F)F)cc2[N+](=O)[O-])CC1	-42%	-10%	8%	7%	14%	24
COc1ccc(Nc2nc(C(=O)NCc3ccco3)cs2)cc1	4%[10 µM]	x	x	-7%[9.22 µM]	-6%	x
CCCNC(=O)c1c(C)cc(=O)oc1C	-13%	-11%	-1%	4%	5%	u
CC1CCC(C(C)C)C(OC(=O)COC(=O)c2ccc(=O)[nH]c2)C1 (configuration not stated)	1%[10 µM]	-11%	5%	-5%	4%	u
COc1cccc(-n2nnc3c(=O)n(CC(=O)N4CCCc5ccccc54)cnc32)c1	9%	22µM*	u	28%	10%	8
O=C(CCS(=O)(=O)c1cccc2nsnc12)NCc1ccccc1	-8%[10 µM]	-6%	u	-5%	4%	-26

Bioassay records from PubChem.
